Source: PubChem (National Center for Advancing Translational Sciences (NCATS))
ClpP mod: qHTS Assay for Activators of ClpP; purified B. subtilis ClpP, FRET peptide cleavage, 20 min; Potency, µM (top dose mostly 57.5 µM), inactives show top-dose activity change, negative = active; actives 1.9% (n = 340,000); active = well fitted falling curve with a large enough effect; inconclusive = small, poorly fitted or top-dose-only effect; inactive = no such curve, though single readings can be large or run the other way; also: the source files actives as falling curves though it sought activators and does not explain the sign; nearly all actives have a fitted effect of over 65% in size
Target sequence (P80244 whole entry, looked up): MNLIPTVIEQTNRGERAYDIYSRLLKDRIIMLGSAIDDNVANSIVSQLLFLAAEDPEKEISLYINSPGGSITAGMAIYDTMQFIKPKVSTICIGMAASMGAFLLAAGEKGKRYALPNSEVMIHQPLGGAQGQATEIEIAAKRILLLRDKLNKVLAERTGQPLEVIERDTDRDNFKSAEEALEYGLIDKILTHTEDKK
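FRET quenching reversal measured ClpP activation: 10 microg/mL B. subtilis ClpP at pH 8 with the FRET-FV decapeptide, read at 430 nm after 320 nm excitation. The 20-min minus 0-min signal was scaled between DMSO/no-enzyme wells and ADEP (5.8 microM final).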
Abeta yeast res: qHTS for compounds that reverse cellular toxicity of Amyloid beta (A-beta) peptide in yeast: Primary Screen; yeast expressing A-beta42, growth rescue, OD600, 48 h; response scale: 0% DMSO, 100% iron-clioquinol control; Potency, µM (highest dose often 46.1 µM), most hits filed as activators; actives 0.063% (n = 410,000); AID 1347071, 2019; also: nearly all actives have a fitted effect of over 55% in size
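Growth rescue measured by 600 nm absorbance after 48 h yeast culture at 30 C with compound. Values normalized between DMSO and an equimolar ferric chloride plus clioquinol control.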
FUS suppressor: qHTS for Suppressors of FUS Proteinopathy: Primary screen using FUS-linked yeast assay; S. cerevisiae FUS-expressing, growth rescue, OD600, 24 h; Potency, µM (highest dose often 76.6 µM), usual class: activators; actives 0.24% (n = 390,000);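 also: plate controls were DMSO vehicle for no effect and reference control for full effect; nearly all actives have a fitted effect of over 55% in size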
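Cultures pregrown in 2.5% raffinose medium are shifted to minimal medium containing 2% galactose to express toxic FUS. Compounds are tested at several concentrations. After 24hr at 30C, growth is quantified at 600 nm absorbance.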
MmCpn inh: Inhibitors of TCP-1 ring complex (TRiC) of Methanococcus maripaludis (MmCpn): qHTS; Chaperonin Mm-Cpn (Methanococcus maripaludis); purified Mm-Cpn ATPase, ADP Transcreener TR-FRET; Potency, µM (highest dose often 76.9 µM), for the others: top-dose activity, negative = inhibition, most hits filed as inhibitors; actives 0.031% (n = 330,000); AID 504842, 2011; also: % is scaled to controls: 0 for no effect and ±100 for the full control effect; nearly all actives have a fitted effect of over 80% in size
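25 nM Mm-CPN + cpd, 10 min 37°C; + 10 uM ATP, 30 min 37°C; buffer 30 mM Tris pH 7.4, 100 mM KCl, 5 mM MgCl2, 1 mM DTT; Transcreener ADP HTRF detection 30 min RT.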
aSyn rescue: qHTS of alpha-syn Inhibitors. Yeast expressing alpha-synuclein, growth rescue, BacTiter-Glo, 24 h. Potency, µM (highest dose often 46.1 µM), inactives show at the top dose growth rescue (activation), actives largely listed as activators. actives 0.14% (n = 370,000); also: % of control where 0% means no effect; nearly all actives have a fitted effect of over 65% in size
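Rescue of yeast growth: cells expressing toxic alpha-synuclein, induced in galactose at OD600 0.02, incubated with compound 24 h at 30 C. ATP luminescence quantified growth; inhibitors of toxicity appear as activators.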
TDP-43 yeast inh: qHTS of TDP-43 Inhibitors; Potency, µM (titrated, usually from 46.1 µM), inactives show top-dose growth rescue (activation), usual class: activators; TDP-43 expressing yeast growth rescue, BacTiter-Glo, 24 h; actives 1.8% (n = 410,000); also: % of control where 0% means no effect; nearly all actives have a fitted effect of over 50% in size
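Growth rescue of TDP-43-toxic yeast measured as ATP luminescence (BacTiter-Glo). Cells grown to mid-log in raffinose, induced in galactose at OD600=0.02, exposed to compound 24 hr at 30 deg C.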
Starred values were filed as active, the others as inactive; i = inactive; ? = inconclusive; · = not tested or not shown; [ ] = another dose, or the depositor's remark. The list is not random: actives were taken first. Their share in the collection is about 3.6%. Unless noted, calls follow the shape of the dose curve; as a rule, active = well fitted curve in the direction sought with a large enough effect; inconclusive = small, poorly fitted or top-dose-only effect, or another doubt; inactive = no such curve, though single readings can be large; an effect the other way counts as inactive or inconclusive. Potency is read from the fitted curve at half-maximal effect.

SMILES	ClpP mod	Abeta yeast res	FUS suppressor	MmCpn inh	aSyn rescue	TDP-43 yeast inh
O=C(CN1c2ccccc2Sc2ccccc21)NNC(=S)Nc1ccc(Cl)cc1	25µM*	i	i	0%	-1%	?
COc1ccc(OCc2ccc(-c3nc(C#N)c(NCc4ccc(F)cc4)o3)o2)cc1	32µM*	i	i	·	·	0%
O=C1N(Cc2ccccc2)c2ccccc2C12CCCc1sc(CCc3ccccc3)nc12 (centres undefined)	·	·	i	·	·	·
CCOc1ccc(NC(=O)Cn2ncc3c2-c2cc(C)ccc2OC3)cc1	0%	i	i	·	·	8%
O=C(Nc1cccc(C(F)(F)F)c1)Nc1cccs1	0%	i	i	·	·	18%
COc1ccc(-c2csc3ncnc(N4CCN(Cc5ccccc5)CC4)c23)cc1	-2%	i	i	1%	14%	10%
COc1ccc(NS(=O)(=O)c2cc(NC(=O)CCNC(C)=O)ccc2N2CCCCC2)cc1	0%	i	32µM*	0%	1%[1.84 µM]	1%
CCOC(=O)c1cnc2c(ccc3ccccc32)c1NCCO	28µM*	i[9.22 µM]	i	2%	11%	8%
O=C(CCc1ccccc1)NC(=S)Nc1ccccc1Br	0%	i	i	1%	-1%	?
CCCCCCSc1ccc(-c2nc3cnccn3c2NC2CCCCC2)cc1	5%	i	i	·	1%	-1%
O=C(COc1ccc(Br)cc1)NCC1COc2ccccc2O1 (centres undefined)	0%	i	i	0%	?	25µM*
CC(=O)Nc1c(C(=O)Nc2cccc(C)c2)nnn1-c1ccc(C)cc1	-2%	i	i	·	·	?
Cc1cccc(NC(=O)Cn2ncc3c4ccccc4n(Cc4ccccc4)c3c2=O)c1C	-12%	i	i	·	·	?
Cc1cccc(NC(=O)CCC(=O)c2cccs2)n1	3.5µM*	i	i	0%	-2%	-23%
Cc1ccc(Cc2c[nH]c(=S)s2)cc1	·	i	i	0%	1%	11µM*
Cc1ccc(S(=O)(=O)N2[C@@H](c3ccccc3)C(C(=O)O)=CC[C@H]2c2cccc(Cl)c2)cc1	-1%	i	i	3%	-23%	35µM*
Cc1cc(C)c2c(n1)SCCN2C(=O)Nc1ccc(C(=O)Nc2ccc(C(C)C)cc2)cc1	-26%	i	i	·	·	7%
CCOC(=O)C1CCN(C(=O)Cn2c(=O)cc(C)c3c(C)nn(C)c32)CC1	?	i	i	·	·	17%
COc1cccc(-c2nc(Oc3cccc(C)c3C)c3ccccc3n2)c1O	1%	i	i	1%	11%	5%
CCOC(=O)C1=C(C)NC2=C(C(=O)C(C(=O)OCC)C(c3ccco3)C2)C1c1ccccc1C (centres undefined)	3%	·	·	·	7%	·
Cc1nc(C(=O)NCCO)cc2c1[nH]c1ccccc12	4%	i	i	-2%	2%	23%
Cc1cc(C)c2c(n1)sc1c(O)cc(=O)[nH]c12	32µM*	i	?	-6%	1%	?
O=C(c1cccc(Cl)c1)N1CCC(c2nc3c(nnn3Cc3ccc(F)cc3F)c(=O)[nH]2)CC1	0%	i	?	·	·	6%
Brc1ccc(-c2csc(-c3ccncc3)n2)cc1	1%	i	·	-7%	1%	11µM*
Oc1ccccc1C1C=C(c2ccc3c(c2)OCO3)NC(c2ccc(Br)cc2)N1 (centres undefined)	-1%	·	·	·	2%	·
SMILES	ClpP mod	Abeta yeast res	FUS suppressor	MmCpn inh	aSyn rescue	TDP-43 yeast inh
COc1ccc(C(C)=O)cc1CSc1nnc(Nc2ccc(C)cc2C)s1	·	i	i	-19%	?	20µM*
CCc1ccc2[nH]c(=O)c(CN(CCO)C(=O)NCc3ccccc3)cc2c1	-16%	i	·	3%	0%	13%
CCN(C(=O)CSc1nnc(-c2cccs2)n1N)c1c(N)n(Cc2ccccc2)c(=O)[nH]c1=O	35µM*	i	i	0%	-6%	-14%
CCc1ccc(S(=O)(=O)c2cn(Cc3ccccc3)c3cc(N4CCCC4)c(F)cc3c2=O)cc1	2.8µM*	i	i	·	·	17%
Cc1ccc(-c2noc(-c3ccc(N4CCCC4)c([N+](=O)[O-])c3)n2)cc1	0%	i	i	·	·	-3%
CCOc1ccc(-n2c(COc3ccc(C)cc3)nnc2SCC(=O)Nc2ccc(F)c(F)c2)cc1	·	·	i	·	·	·
COc1ccc(CCNc2ncnc3c2cnn3-c2ccc(C)c(Cl)c2)cc1	-14%	i	i	·	·	17%
Cc1ccc(S(=O)(=O)Nc2ccccc2CNc2ccc(Br)cn2)cc1	-1%	i	·	-2%	0%	20µM*
Cc1c(C=O)ccc(N(C)C)c1C	0%	·	·	·	0%	·
Cc1ccnc(Sc2ccc([N+](=O)[O-])cc2[N+](=O)[O-])n1	1%	i	i	0%	-13%	20µM*
CCOC(=O)c1cccc(COC(=O)c2cccc(-c3nnc(-c4ccccc4)o3)c2)c1	32µM*	i	·	0%	14%	-24%
COc1ccccc1/C=C/c1nc(C#N)c(NC2CCCCC2)o1	2.8µM*	i	i	·	·	16%
O=C(O)CN1C(=O)/C(=C\c2cccc(OCc3ccc(F)cc3)c2)SC1=S	2%	5µM*	i	3%	-5%	9%
O=C(O)c1ccc(N2CCN(C(c3ccccc3)c3ccccc3)CC2)c([N+](=O)[O-])c1	-2%	i	i	1%	-5%	11µM*
Clc1cccc(-c2nc3ccc(Cl)cn3c2Cc2ccccc2)c1	?	i	i	·	19%	16µM*
N#CC1(C#N)C(c2ccccc2)OC23CCCCCC2C1(C#N)C(=N)O3 (centres undefined)	32µM*	i	·	1%	4%	10%
Cc1ccc(Cl)cc1-n1ncc2c(NC3CCCCCC3)ncnc21	-4%	i	i	·	·	14µM*
